The text below walks through data of a collection of fitness landscapes (doi:10.1126/science.1257360).

B1: PhoQ; a variant is named by its letters at X, in order, P23837 (parent)
chain: MKKLLRLFFPLSLRVRFLLATAAVVLVLSLAYGMVALIGYSVSFDKTTFRLLRGESNLFYTLAKWENNKLHVELPENIDKQSPTMTLIYDENGQLLWAQRDVPWLMKMIQPDWLKSNGFHEIEADVNDTSLLLSGDHSIQQQLQEVREDDDDAEMTHSVAVNVYPATSRMPKLTIVVVDTIPVELKSSYMVWSWFIYVLSANLLLVIPLLWVAAWWSLRPIEALAKEVRELEEHNRELLNPATTRELTSLVRNLNRLLKSERERYDKYRTTLTDLTHSLKTPLXXLQXXLRSLRSEKMSVSDAEPVMLEQISRISQQIGYYLHRASMRGGTLLSRELHPVAPLLDNLTSALNKVYQRKGVNISLDISPEISFVGEQNDFVEVMGNVLDNACKYCLEFVEISARQTDEHLYIVVEDDGPGIPLSKREVIFDRGQRVDTLRPGQGVGLAVAREITEQYEGKIVAGESMLGGARMEVIFGRQHSAPKDE

Whole data set: some 140,000 sequences, median “enrichment ratio after two sorts for PhoP signalling” near 0, cut for the highest 2% near 11. The list comes from a sample in which the highest values are over-represented; it also holds similar and randomly drawn sequences. Where only a bound is given, the exact number is not on record here.

The assay covers variants of B1. Nature of the assay: enrichment ratio after two sorts for PhoP signalling (ratio (wild type AVST 3.29)); higher = more functional. The note with it: with PhoP (E. coli).
With LMVM, the enrichment ratio is at most 0.25.
Then EFMR, with at most 0.25.
Then LCAK, with at most 0.25; and IKYG, with at most 0.25.
The result for AISC reads 9.79; that for SAFV, at most 0.25.
For the variant AGNI, the enrichment ratio was at most 0.25.
For the variant PWYG, the enrichment ratio was at most 0.25.
Then WELM, with 17.4; and YQNA, with 14.6.
Then WILM, with at most 0.25; and YQNS, with at most 0.25.
Regarding WQLM, the enrichment ratio came out at 15.8.
Regarding YQWM, the enrichment ratio is at most 0.25.
For the variant YQNY, the enrichment ratio is at most 0.25.
Consider WFLM, for which the enrichment ratio is at most 0.25.
Turning to YQLA, the enrichment ratio is at most 0.25.
For WELF, the enrichment ratio was at most 0.25.
The result for WEGM reads at most 0.25.
The result for YQLM reads 17.7; that for QISH, 7.86; that for FCVP, at most 0.25.
For NSRA, the enrichment ratio is 0.539.
The result for NGWY reads at most 0.25; that for VQWA, at most 0.25; that for NQLM, 6.38.
On to KYLM, for which the enrichment ratio was at most 0.25.
Take SQLM: the enrichment ratio was found to be 21.3.
The result for TQLM reads 22.7; that for DPLM, at most 0.25.
The result for EQLM reads at most 0.25.
As for MPQH, the enrichment ratio is at most 0.25.
Then KFKS, with at most 0.25; and TDIN, with at most 0.25.
As to LAGL, the enrichment ratio was at most 0.25.
The result for SWST reads at most 0.25.
For the variant DQAN, the enrichment ratio was at most 0.25.
For the variant NMCY, the enrichment ratio is at most 0.25.
Then NHCY, with at most 0.25; and THCY, with 1.87.
The result for VLCY reads at most 0.25; that for AHCY, 12.7.
Then AMCY, with 25.2; and SYHH, with 0.299; and IIEM, with at most 0.25.
For the variant KTPQ, the enrichment ratio was at most 0.25.
Then MTSW, with at most 0.25; and AFCG, with 11.4.
The result for AFCI reads at most 0.25; that for AFAG, at most 0.25; that for AFCE, at most 0.25.
The result for AFMG reads 19.5.
For the variant AFVG, the enrichment ratio turned out to be 4.66.
SDVD: the enrichment ratio is at most 0.25.
Regarding FQFY, the enrichment ratio is at most 0.25.
Consider YCFT, for which the enrichment ratio is at most 0.25.
The result for QDDD reads at most 0.25; that for NLAY, at most 0.25; that for GAMS, at most 0.25.
TPSS: the enrichment ratio was at most 0.25.
The result for MNLC reads 11.7; that for KCLC, at most 0.25.
Then MCLC, with 1.65.
Then TNLC, with 13.5.
Regarding GNLC, the enrichment ratio turned out to be 4.14.
Turning to MNLA, the enrichment ratio is at most 0.25.
As to RMKH, the enrichment ratio is at most 0.25.
The result for FPFY reads at most 0.25; that for FYFF, at most 0.25; that for FHQK, at most 0.25.
Consider ATIH, for which the enrichment ratio came out at 25.3.
The result for AGIH reads 16.3; that for ANIH, at most 0.25; that for YTIH, at most 0.25.
The result for TGIH reads at most 0.25; that for ADIH, at most 0.25.
Consider HART, for which the enrichment ratio is at most 0.25.
The result for WISF reads at most 0.25.
Then AQHF, with at most 0.25; and AKSF, with 2.49.
The result for AQSF reads 11.9; that for ADSF, at most 0.25; that for AISF, 13.4.
On to PMKN, for which the enrichment ratio was at most 0.25.
Regarding SCIV, the enrichment ratio turned out to be 1.12.
In the case of TGCE, the enrichment ratio came out at 24.6.
Then RQKI, with 19.2; and AGCK, with 16.1.
Then TGCA, with 19.8; and RGCE, with at most 0.25.
Then RGCA, with at most 0.25; and GGCE, with at most 0.25.
With AGGM, the enrichment ratio is at most 0.25.
Then AGWM, with at most 0.25; and GGCA, with 6.15; and RQKH, with at most 0.25.
On to RQQH, for which the enrichment ratio was at most 0.25.
The result for GKAG reads at most 0.25; that for TPNE, at most 0.25.
The result for EIDL reads at most 0.25; that for VTQY, at most 0.25; that for KAGG, at most 0.25.
The result for SNFF reads at most 0.25.
With TGCV, the enrichment ratio amounted to 7.81.
Regarding AGCV, the enrichment ratio was 23.6.
For GGCK, the enrichment ratio is at most 0.25.
Turning to AGVY, the enrichment ratio turned out to be 18.3.
The result for AGVA reads 1.62; that for AGWI, at most 0.25.
Consider RGCK, for which the enrichment ratio was at most 0.25.
AGDI: the enrichment ratio is at most 0.25.
The result for TGCK reads 37.2; that for TGVY, 2.88; that for AGDH, at most 0.25.
As for AGCA, the enrichment ratio amounted to 15.
On to IEAT, for which the enrichment ratio was at most 0.25.
Then WPAK, with at most 0.25; and GFQM, with at most 0.25.
Consider YNLK, for which the enrichment ratio was at most 0.25.
The result for DYIY reads at most 0.25; that for KRVH, at most 0.25; that for PCSH, at most 0.25.
The result for ESFE reads at most 0.25.
The result for QFHQ reads at most 0.25; that for GIIK, at most 0.25; that for IAHY, at most 0.25.
Regarding VMDH, the enrichment ratio is at most 0.25.
The result for QGCM reads 1.34; that for TGCM, 16.3; that for AGWL, at most 0.25.
The result for AKQM reads at most 0.25; that for AGQM, 15.8; that for RGCM, at most 0.25.
Then AHQM, with at most 0.25; and AGCS, with 10.8; and AGCE, with 6.71.
On to AGCI, for which the enrichment ratio amounted to 14.
Turning to YWCL, the enrichment ratio is at most 0.25.
As to AGCL, the enrichment ratio was 15.2.
For YRSY, the enrichment ratio was at most 0.25.
Consider NQKY, for which the enrichment ratio was at most 0.25.
Regarding VYPF, the enrichment ratio is 1.11.
Consider GMYR, for which the enrichment ratio was at most 0.25.
Consider RCYS, for which the enrichment ratio is at most 0.25.
In the case of YPFH, the enrichment ratio is at most 0.25.
In the case of AGQP, the enrichment ratio was at most 0.25.
With AGCQ, the enrichment ratio came to 23.
For AGCM, the enrichment ratio amounted to 13.6.
Then YWCQ, with at most 0.25; and AWCM, with at most 0.25.
The result for ANCM reads 6.06.
The result for GNWY reads at most 0.25; that for SFTF, at most 0.25.
Take HKIE: the enrichment ratio is at most 0.25.
Consider QMVR, for which the enrichment ratio is at most 0.25.
Then SLVL, with 1.22; and SSVL, with 13.8.
The result for FSVL reads 11.7; that for TRVL, 11.6.
Consider VRVL, for which the enrichment ratio is at most 0.25.
As for SSVA, the enrichment ratio is 10.9.
As for KSVL, the enrichment ratio was at most 0.25.
Regarding FCVL, the enrichment ratio came to 0.336.
Take KRVL: the enrichment ratio is at most 0.25.
Then SHQM, with 0.951; and ITPF, with at most 0.25.
Consider PVFC, for which the enrichment ratio was at most 0.25.
Then QDST, with at most 0.25; and QTQP, with at most 0.25; and ISEK, with at most 0.25.
The result for KQRD reads at most 0.25; that for AYKP, at most 0.25; that for IQCG, at most 0.25.
Then EQCG, with at most 0.25; and LQCG, with at most 0.25.
Turning to SPCG, the enrichment ratio came to 1.67.
Then SNCG, with 13.5; and SQCG, with 24.3; and ERSH, with at most 0.25.
Then EHYT, with at most 0.25.
The result for MFGY reads at most 0.25.
In the case of MMGY, the enrichment ratio is at most 0.25.
Take TGGY: the enrichment ratio worked out at 7.07.
On to MEGY, for which the enrichment ratio worked out at 11.2.
As to ADGY, the enrichment ratio is at most 0.25.
The result for MTGR reads at most 0.25.
Turning to TDGY, the enrichment ratio was 11.5.
The result for LTGY reads at most 0.25; that for THGY, 13.8; that for STGY, 8.87.
With MTGY, the enrichment ratio was 14.4.
Take NHGY: the enrichment ratio was at most 0.25.
Then GYHY, with at most 0.25; and MGHH, with at most 0.25.
For the variant LMID, the enrichment ratio was at most 0.25.
